The campaign covered roughly 300,000 compounds. About 2,300 (0.77%) were called active. Only a selection was taken, and actives are over-represented in it overall. Values without a mark were called inactive.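 How the source made its calls: active means mean activation of at least 80% with every replicate also reaching 80%; inconclusive means mean reaches 80% but some replicate falls short; inactive means the rest.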
Assay: activators of MITF-driven TRPM1 promoter reporter, primary screen, cell-based, SK-MEL-5, luciferase, single point (AID 588334);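 further: 0% = neutral control wells and 100% = parthenolide positive control wells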
Details: SK-MEL-5 TRPM1-promoter luciferase, 24 h; at 12.5 µM; active compounds read high; % of positive control, neutral wells = 0

Row | SMILES | activation
1 | O=C1COc2c1ccc(O)c2O | 1.19%
2 | CC(=C/c1ccccc1)/C=N/NC(=O)c1cc(C)oc1C | 25.1%
3 | Cc1cccc(NC(=O)c2ccc(S(=O)(=O)N(C)c3ccccc3)cc2)n1 | 1.38%
4 | CCc1ccc(NC(=O)Cn2ncn3c(cc4ccccc43)c2=O)cc1 | -8.34%
5 | CCC(=O)c1cc(F)ccc1OCC(=O)Nc1ccc2c(c1)OCCO2 | 22.6%
6 | COc1cccc(NCCC(=O)c2cccc([N+](=O)[O-])c2)c1 | 85.6% (active)
7 | CCCN(C(=O)CSc1nnc(N)s1)c1c(N)n(Cc2ccccc2)c(=O)[nH]c1=O | -11.7%
8 | COc1cccc2[nH]c(C(=O)NCCc3ccccc3)cc12 | 110% (active)
9 | Brc1ccc(-c2nnc(-c3ccccc3)o2)o1 | 48.3%
10 | CC/C(=C\c1ccc(Cl)cc1)c1ccncc1 | -3.21%
11 | COc1ccc(NC(=S)N2N=CCC2c2ccccc2)cc1 (centres undefined) | 90.9% (active)
12 | COC(=O)c1cc(NC(=O)C2C3C=CC(C3)C2C(=O)O)cc(C(=O)OC)c1 (centres undefined) | 14.6%
13 | CCOC(=O)C(C)n1cnc2sc(C)c(C)c2c1=O (centres undefined) | 2.04%
14 | O=C(Nc1cccc(F)c1)NC1CCCc2ccccc21 (centres undefined) | 11.6%
15 | O=C(NCc1ccc2c(c1)OCO2)c1ccc(Cl)s1 | 9.51%
16 | O=C(Nc1ccc(O)cc1)c1ccc(NC(=O)c2ccco2)cc1 | 30.3%
17 | COC(=O)c1ccc(Nc2ncnc3sccc23)cc1 | 93.3% (active)
18 | COc1ccccc1-c1sc2ccccc2c1C#CC1(O)CCCCC1 | 5.32%
19 | c1csc(-c2nc(-c3ccncc3)no2)c1 | 113% (active)
20 | CCc1ccc(C(=O)COC(=O)c2ccco2)cc1 | 99.6% (active)
21 | O=C(Cc1nc2ccccc2[nH]c1=O)c1ccc(Cl)cc1 | 50.8%
22 | CCCCNCCS(=O)(=O)NCc1ccccc1 | 11.7%
23 | CCCCOc1ccc(-c2nnc(-c3ccco3)o2)cc1 | 30.3%
24 | CN(C)S(=O)(=O)c1ccc2oc(SCC(=O)Nc3ccccc3F)nc2c1 | 114% (active)
25 | O=C(O)C1CCCCC1C(=O)Nc1ccc(Cl)cc1 (centres undefined) | 20.2%

Row | SMILES | activation
26 | CCOc1ccc(/C=C(/C#N)c2nnc(N3CCOCC3)n2-c2ccccc2)cc1OC | -2.3%
27 | O=C(O)c1ccc(N/N=C/c2ccc3ncccc3c2)cc1 | -58.9%
28 | C=CCCC(=O)N1C[C@H]2CON(C)[C@H]2C[C@H]1c1cccc(Nc2ccccc2)c1 | 17.1%
29 | S=C(c1ccc(-c2ccccc2)o1)N1CCCCC1 | 99.8% (active)
30 | COc1ccc(NC(=O)/C(N=Nc2cccc(S(=O)(=O)Nc3ccc(SC(F)F)cc3)c2)=C(\C)O)cc1 | -7.51%
31 | Cc1cnc(C(=O)OCC(=O)N2CCc3ccccc32)cn1 | -0.372%
32 | Cc1ccc(C(=O)CNc2ccc(F)cc2)cc1 | -0.394%
33 | Cc1cccc(OC(=O)c2sc3ncn(C)c(=O)c3c2C)c1 | 93.6% (active)
34 | CCc1c(Nc2ccccc2Cl)nc(N)[nH]c1=O | 0.399%
35 | O=C(CC(=O)c1cccnc1)c1ccccc1 | 48%
36 | CC1CCN(C(=S)c2ccc(-c3ccc(Cl)cc3Cl)o2)CC1 | 28%
37 | CCC1([N+](=O)[O-])COC(c2ccc(C(C)C)cc2)OC1 (centres undefined) | 53.9%
38 | CC(=O)c1ccc(NC(=O)CSc2nc3ccccc3c(=O)n2CCCN2CCOCC2)cc1 | 14.6%
39 | NN=C(NN=Cc1ccccc1)c1ccccc1 | 35.2%
40 | COC[C@@H]1NS(=O)(=O)c2ccc(Br)cc2O[C@H]1c1ccccc1 | 7.36%
41 | CCOc1cc(C(=O)N(Cc2ccccc2)c2ccc(C)cc2)ccc1OCC(=O)N1CCOCC1 | -10.1%
42 | COc1ccc([C@H]2CC(=O)C=C(/C=C/c3ccccc3)C2)cc1 | 84.7% (active)
43 | COc1ccc(Cn2cc(CN3CCS(=O)(=O)N(Cc4ccc(-c5cccc(Cl)c5)cc4)C(C)C3=O)nn2)cc1 (centres undefined) | 0.982%
44 | CN(C)C(=O)CCc1ccc2c3c([nH]c2c1)[C@]1(CCc2ccccc2)[C@@H](C(=O)N2CCCCC2)C[C@H](CC(=O)NCCC2=CCCCC2)C(=O)N1CC3 | -16.1%
45 | FC(F)(F)c1cccc(Nc2ncnc3ccccc23)c1 | 0.633%
46 | Cc1cccc(NC(=O)Nc2ccc(OCc3ccccc3)cc2)n1 | -1.41%
47 | CC(C(=O)N1CCc2ccccc21)N(C)CC(=O)Nc1ccc(F)cc1 (centres undefined) | 13.5%
48 | CSc1ccccc1NC(=O)c1ccc2c(c1)CCN2S(C)(=O)=O | 25.3%
49 | Cc1cccc(NC(=O)Nc2cccc(Oc3c(F)c(F)c(F)c(F)c3F)c2)c1 | 16.2%

From PubChem BioAssay AID588334 (Broad Institute, 2011)
